From PubChem BioAssay AID1159580 (chemical genetic matrix, 2015)
Values joined by “and” are separate entries in the source; they are usually repeats but may differ in a detail not shown here. Equal entries are not always repeated. About 2,000 (36%) of roughly 5,500 compounds were called active. Roughly 18% stayed inconclusive and do not appear here. No stated cut-off is given here; in the data, active means normalized growth mostly below about 0.91 (no sharp cut-off); inconclusive means no clear call, values can overlap the other calls; inactive means mostly above about 0.92. The list shows a part of the results.

Test: chemical genetic growth profiling, strain panel (AID 1159580);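 further: tested at 20 µM; growth read once vehicle control cultures reached saturation at 30 °C; 1 = growth at the plate median or of vehicle wells; lower values mean less growth of the strain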
Conditions: S. cerevisiae deletion strains, growth OD

Measured: normalized growth

CC(=O)O[C@H]1C[C@H](O[C@H]2[C@@H](O)C[C@H](O[C@H]3[C@@H](O)C[C@H](O[C@H]4CC[C@@]5(C)C(CCC6C5C[C@@H](O)[C@]5(C)[C@@H](C7=CC(=O)OC7)CC[C@]65O)C4)O[C@@H]3C)O[C@@H]2C)O[C@H](C)[C@H]1O[C@@H]1O[C@H](CO)[C@@H](O)[C@H](O)[C@H]1O (stereo not given in full)
inactive: locus YAL021C, strain ccr4, hits give low values 1 | locus YAL026C, strain drs2, hits give low values 0.996 | locus YAL030W, strain snc1, hits give low values 1 | locus YBL061C, strain skt5, hits give low values 0.991 | locus YBR009C, strain hhf1, hits give low values 0.995 | locus YBR021W, strain FUR4, hits give low values 1.02 | locus YBR023C, strain chs3, hits give low values 0.999 | locus YBR171W, strain sec66, hits give low values 0.995 | locus YBR229C, strain ROT2, hits give low values 1.01 | locus YBR231C, strain swc5, hits give low values 0.987 | locus YBR279W, strain paf1, hits give low values 0.996 | locus YCL011C, strain gbp2, hits give low values 1 | locus YCL016C, strain dcc1, hits give low values 0.996 | locus YCL029C, strain bik1, hits give low values 0.985 | locus YCL061C, strain MRC1, hits give low values 0.999 | locus YCL069W, strain vba3, hits give low values 0.993 | locus YCR088W, strain abp1, hits give low values 0.989 | locus YDL005C, strain med2, hits give low values 0.996 | locus YDL035C, strain GPR1, hits give low values 1.03 | locus YDL040C, strain nat1, hits give low values 0.994 | locus YDL074C, strain BRE1, hits give low values 1.02 | locus YDL101C, strain DUN1, hits give low values 1.02 | locus YDL134C, strain PPH21, hits give low values 1.02 | locus YDL185W, strain tfp1, hits give low values 1 | locus YDL192W, strain arf1, hits give low values 1.01 | locus YDR001C, strain nth1, hits give low values 0.994 | locus YDR069C, strain doa4, hits give low values 0.988 | locus YDR101C, strain arx1, hits give low values 0.983 | locus YDR137W, strain rgp1, hits give low values 0.997 | locus YDR150W, strain NUM1, hits give low values 1.01 | locus YDR159W, strain sac3, hits give low values 0.981 | locus YDR162C, strain NBP2, hits give low values 1.02 | locus YDR195W, strain ref2 0.961 | locus YDR297W, strain sur2, hits give low values 0.994 | locus YDR318W, strain mcm21, hits give low values 0.989 | locus YDR334W, strain swr1, hits give low values 0.999 | locus YDR335W, strain msn5, hits give low values 1 | locus YDR388W, hits give low values 0.989 | locus YDR392W, strain spt3, hits give low values 0.979 | locus YDR502C, strain sam2, hits give low values 1.01 | locus YEL003W, strain gim4, hits give low values 0.995 | locus YEL037C, strain rad23, hits give low values 0.999 | locus YEL061C, strain CIN8 (second series), hits give low values 0.99 | locus YEL061C, strain CIN8, hits give low values 1.01 | locus YER015W, strain faa2, hits give low values 0.994 | locus YER016W, strain bim1, hits give low values 0.993 | locus YER110C, hits give low values 0.984 | locus YER111C, strain swi4, hits give low values 0.997 | locus YER155C, strain BEM2 (second series), hits give low values 1.01 | locus YER155C, strain BEM2, hits give low values 1 | locus YER167W, strain BCK2, hits give low values 1.01 | locus YFR010W, strain ubp6, hits give low values 0.994 | locus YGL078C, strain dbp3, hits give low values 1.01 | locus YGL086W, strain mad1, hits give low values 0.998 | locus YGL167C, strain pmr1, hits give low values 1 | locus YGL173C, strain kem1, hits give low values 1 | locus YGL227W, strain vid30, hits give low values 0.987 | locus YGL240W, strain doc1, hits give low values 0.995 | locus YGL248W, strain PDE1, hits give low values 1.01 | locus YGL253W, strain hxk2, hits give low values 0.997 | locus YGR078C, strain PAC10, hits give low values 1 | locus YGR135W, strain pre9, hits give low values 1.01 | locus YGR229C, strain SMI1, hits give low values 1.02 | locus YGR252W, strain gcn5, hits give low values 1.17 | locus YHR013C, strain ard1, hits give low values 0.969 | locus YHR027C, strain rpn1, hits give low values 0.999 | locus YHR030C, strain SLT2, hits give low values 1 and 0.975 | locus YHR079C, strain IRE1, hits give low values 0.966 | locus YHR094C, strain hxt1, hits give low values 0.973 | locus YHR129C, strain ARP1, hits give low values 1.01 | locus YHR142W, strain chs7, hits give low values 0.996 | locus YHR200W, strain rpn10, hits give low values 1 | locus YIL066C, strain RNR3, hits give low values 1.01 | locus YIL073C, strain SPO22, hits give low values 1.08 | locus YIL125W, strain kgd1, hits give low values 1 | locus YIR030C, strain dcg1, hits give low values 0.988 | locus YJL092W, strain hpr5, hits give low values 1 | locus YJL095W, strain BCK1 (second series), hits give low values 0.998 | locus YJL095W, strain BCK1, hits give low values 1 and 0.977 | locus YJL115W, strain asf1, hits give low values 0.996 | locus YJL129C, strain trk1, hits give low values 0.998 | locus YJL134W, strain LCB3, hits give low values 1.01 | locus YJL154C, strain vps35, hits give low values 0.993 | locus YJL164C, strain tpk1, hits give low values 1.01 | locus YJL166W, strain qcr8, hits give low values 1 | locus YJL168C, strain set2, hits give low values 0.982 | locus YJL187C, strain SWE1 (second series), hits give low values 1.01 | locus YJL187C, strain SWE1, hits give low values 0.995 | locus YJR043C, strain POL32, hits give low values 0.999 | locus YJR066W, strain TOR1, hits give low values 0.933
